# Sampled rows, rich in hits. Any-hit rate of the full collection: about 2.7%.
# RXFP1 agonist: activates the human relaxin receptor RXFP1 | Q9HBX9 | HEK293T-RXFP1 cAMP TR-FRET, 30 min; response scale: percent of porcine relaxin response, buffer zero | Potency, µM (series often up to 57.5 µM), for the others: at the top dose activation, actives largely listed as activators | hit rate 0.3% among 370,000 | AID 2676; active = well fitted activation curve with a large enough effect; inconclusive = small, poorly fitted or top-dose-only effect; also: potency is read from the fitted curve at half-maximal effect; % is scaled to controls: 0 for no effect and ±100 for the full control effect; nearly all actives have a fitted effect of over 60% in size
# Target sequence (Q9HBX9 whole entry, looked up): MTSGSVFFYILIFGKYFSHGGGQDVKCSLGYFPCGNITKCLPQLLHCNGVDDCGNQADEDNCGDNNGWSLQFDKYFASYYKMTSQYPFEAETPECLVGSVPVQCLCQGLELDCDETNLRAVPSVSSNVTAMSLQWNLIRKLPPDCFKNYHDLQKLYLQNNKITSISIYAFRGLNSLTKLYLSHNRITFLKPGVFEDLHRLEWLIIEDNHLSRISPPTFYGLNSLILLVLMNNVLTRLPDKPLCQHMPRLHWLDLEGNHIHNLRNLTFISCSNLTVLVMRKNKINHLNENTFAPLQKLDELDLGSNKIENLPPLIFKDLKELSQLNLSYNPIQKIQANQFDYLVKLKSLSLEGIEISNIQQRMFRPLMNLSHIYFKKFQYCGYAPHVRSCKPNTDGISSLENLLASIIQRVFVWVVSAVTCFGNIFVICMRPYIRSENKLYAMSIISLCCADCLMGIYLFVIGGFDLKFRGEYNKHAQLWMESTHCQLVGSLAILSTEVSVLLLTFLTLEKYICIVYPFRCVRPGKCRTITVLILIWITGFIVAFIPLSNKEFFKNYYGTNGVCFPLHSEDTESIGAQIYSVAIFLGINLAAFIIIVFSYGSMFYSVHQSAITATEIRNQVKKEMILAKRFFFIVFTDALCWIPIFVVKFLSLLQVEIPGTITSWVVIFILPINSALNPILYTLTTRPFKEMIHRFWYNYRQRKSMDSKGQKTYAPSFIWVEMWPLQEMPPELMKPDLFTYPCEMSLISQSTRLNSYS
#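 Agonist response is measured as cAMP accumulation in an RXFP1-transfected HEK293T line under PDE4 inhibition. Values are scaled between buffer-only and 29 nM porcine relaxin, and EC50s come from standard Hill equation fits.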
# RXFP1 antag: blocks the human relaxin receptor RXFP1; Q9HBX9; activity change, negative = inhibition, % at 57.5 µM; hit rate 0.59% among 350,000; AID 1259400; HEK293-RXFP1, relaxin-stimulated cAMP HTRF, 30 min; stronger effect = lower value;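 active = activity change of -60% or lower, but not beyond a set lower limit; inconclusive = change between -60% and -40%, or beyond the set limit; inactive = change above -40%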; also: % is scaled to controls: 0 for no effect and ±100 for the full control effect
# ClpP mod: qHTS Assay for Activators of ClpP. Potency, µM (highest dose often 57.5 µM), for inactives: at the highest dose activity change, negative = active. hit rate 1.9% among 340,000. AID 651965, 2013. ATP-dependent Clp protease proteolytic subunit (Bacillus subtilis (strain 168)), P80244. purified B. subtilis ClpP, FRET peptide cleavage, 20 min; active = well fitted falling curve with a large enough effect; inconclusive = small, poorly fitted or top-dose-only effect; inactive = no such curve, though single readings can be large or run the other way; also: potency is read from the fitted curve at half-maximal effect; the source files actives as falling curves though it sought activators and does not explain the sign; nearly all actives have a fitted effect of over 65% in size
#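 ClpP 10 microg/mL final, pH 8 Tris/KCl buffer with BSA, glycerol, Tween-20; compound pinned in; FRET-FV substrate; RT 20 min; Ex320/Em430; ΔFRET vs ADEP 5.8 microM, DMSO, no enzyme.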
# pAkt inh: blocks phosphorylation of Akt; Neuro2A IGF-stimulated pAkt S473 HTRF, 20 min; stronger effect = lower value; activity change, % for hits at 50 µM; AID 651550; hit rate 0.32% among 360,000; in the data active = activity change below about -80%; inconclusive = mostly about -51% to -80%; also: % is scaled to controls: 0 for no effect and ±100 for the full control effect
#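 Neuro2A cells (4,500/well, DMEM with 0.5% FBS) were treated with compound at a single 50 µM final concentration, stimulated with 6 nM IGF for 20 min at 37 °C, and lysed. Phospho-Akt Ser473 was read by HTRF as 665/615 ratio ×10^4.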
# gsp antag: gsp mutant antagonism | Potency, µM (titrated, usually from 76.9 µM), without a hit: top-dose activity change, negative = inhibition, hits mostly inhibitors | gsp-mutant cells, cAMP HTRF, 30 min | hit rate 0.4% among 340,000; calls by dose curve; cell line not stated here;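 also: intracellular cAMP measured with PDE inhibitor Ro 20-1724 present during compound exposure; potency is read from the fitted curve at half-maximal effect; % is scaled to controls: 0 for no effect and ±100 for the full control effect; nearly all actives have a fitted effect of over 65% in size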
#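 Cells in G418 medium, seeded 16-24 h, 37C; buffer exchange to DPBS + 1 mM CaCl2, 0.5 mM MgCl2, 0.05% BSA; cpds in DMSO + […] (300 uM stock), 30 min 37C; HTRF cAMP detection.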
# gsp ag: gsp mutant agonism. Potency, µM (highest dose often 76.9 µM), without a hit: at the highest dose activation (cAMP increase), usual class: activators. gsp mutant cells, cAMP HTRF, 30 min. hit rate 0.13% among 340,000. AID 624287; active = well fitted activation curve with a large enough effect; inconclusive = small, poorly fitted or top-dose-only effect, or another doubt; inactive = no such curve, though single readings can be large or run the other way; cell line not stated here;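 also: phosphodiesterase inhibitor Ro 20-1724 added with compounds to block cAMP breakdown; potency is read from the fitted curve at half-maximal effect; nearly all actives have a fitted effect of over 60% in size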
#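 Cells in DMEM/10% FBS with G418 were pretreated with compounds in DMSO plus […] (300 uM stock) for 30 min at 37C. cAMP was measured by HTRF (cAMP-d2 plus anti-cAMP antibody-K) after 30 min at room temperature.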
# Starred values were filed as active, the others as inactive; i = inactive; ? = inconclusive; · = no result shown; [ ] = another dose, or the depositor's remark.
SMILES,RXFP1 agonist,RXFP1 antag,ClpP mod,pAkt inh,gsp antag,gsp ag
CC(=O)OCC1OC(c2ccccc2)C(OC(C)=O)C(OC(C)=O)C1OC(C)=O (stereo not given),-1%,-8,1%,i,5%,-27%
O=C(/C=C/c1ccccc1Cl)Nc1nc(-c2cccs2)ns1,5%,-16,-8%,·,·,·
O=C(N/N=C/c1cn(-c2cccs2)nc1-c1ccccc1)c1ccccc1Br,1%,3,22µM*,i,-28%,11%
CCOc1ccc2ccccc2c1C1NC(=S)N(C)C(C)=C1C(=O)OC (stereo not given),2%,11,8.9µM*,i,-22%,24%[15.4 µM]
C=C1C=C(C(F)F)n2ncc(C(=O)Nc3ccc(N(CC)CC)cc3)c2N1,·,·,-1%,·,·,·
CC(=O)c1cc(-c2ccccc2)n(CCC(=O)NCc2ccc(C)cc2)c1C,1%,-31,-1%,·,·,·
CCOC(=O)C1=C(C)OC(N)=C(C#N)C1C1CCCCC1 (stereo not given),2%,-15,0%,-118%*,-2%,-22%
COc1cc(CN2CCN(C(=O)c3cccc4ccccc34)CC2)cc(OC)c1O,-1%,-4,0%,i,-2%,-53%
Cc1ccccc1C(=O)N1CC(=O)Nc2ccc(F)cc2C1c1ccc(F)cc1 (stereo not given),-1%,-1,32µM*,i,-7%,0%[15.4 µM]
CCCCS(=O)(=O)Nc1ccc2cn[nH]c2c1,-1%,-3,·,i,14%,-12%[15.4 µM]
CCOc1c(C)cc2[nH]c(CCC(=O)O)nc2c1C,3%,6,-3%,-112%*,10%,-19%
Cc1ccc(C(NC(=O)C2CCN(CCOc3ccccc3)CC2)c2ccccn2)cc1 (stereo not given),·,·,0%,i,·,·
Nc1nc(N)c2cc(CNc3ccc(Cl)c(Cl)c3)ccc2n1,·,-21,-1%,i,·,-8%
O=C1c2cccc3c([N+](=O)[O-])ccc(c23)C(=O)N1Cc1cccnc1,9%,-77*,-2%,i,-14%,14%[15.4 µM]
CC1(C(=O)Nc2cccc(C(F)(F)F)c2)Cc2c(-c3cccc(C(N)=O)c3)ccnc2O1 (stereo not given),·,·,-5%,i,·,·
CCOC(=O)c1c(C)[nH]c(C)c1S(=O)(=O)N1CCCC(C(=O)NCc2cccc(OC)c2)C1 (stereo not given),0%,·,2%,·,·,·
Cc1nc(SCC(=O)N2CCCC2=O)c2c(C)c(C)sc2n1,·,-9,-3%,i,·,?
CC(=O)c1ccc(N2CCN(C(=O)CCCn3c(=O)[nH]c4ccc(Br)cc4c3=O)CC2)cc1,0%,-5,-11%,i,35µM*,20%
Cc1ccc(NS(=O)(=O)c2ccc(NC(=O)C3CCCO3)cc2)cc1 (stereo not given),3%,1,32µM*,i,10%,-14%
Cc1sc(NC(=S)NC(=O)CCc2ccccc2)c(C(N)=O)c1C,22%,-5,28µM*,i,-11%,19%
COc1cc(OC)c2c(C)c(CC(=O)N3CCCCC3)c(=O)oc2c1,4%,5,4%,·,·,·
CN(CC(=O)Nc1nc2ccccc2s1)S(=O)(=O)c1ccc(Cl)cc1,0%,-18,-1%,i,32µM*,-7%
CCCC(=O)Nc1nnc(-c2cccc(OCC)c2)s1,11%,1,28µM*,i,17%,30%
O=C(c1c[nH]c2ccc(S(=O)(=O)N3CCOCC3)cc2c1=O)N1CCCC1,2%,-13,7.9µM*,i,7%,?
COc1ccc(-c2csc(Nc3ccccn3)n2)cc1OC,-1%,-84*,0%,i,-27%,-1%[15.4 µM]
SMILES,RXFP1 agonist,RXFP1 antag,ClpP mod,pAkt inh,gsp antag,gsp ag
COc1nc(-c2ccccc2)ccc1-c1noc(-c2ccccc2)n1,1%,-12,?,·,1%,22%
CC1(C)O[C@@H]2[C@H](O1)[C@@H](CO)O[C@H]2n1cnc2c(N)ncnc21,3%,·,2%,i,7%,-35%
Nc1c(-c2ccccc2)n[nH]c1-c1ccccc1,-1%,-3,28µM*,i,1%,-8%
O=C(NCc1cccc(F)c1)c1[nH]c(C(F)(F)F)nc1-c1ccccc1,·,·,-2%,i,·,·
OCC1(Cc2ccc(F)cc2F)CCCN(Cc2ccc(Cl)cc2)C1 (stereo not given),0%,-61*,1%,i,9%,-256%
COc1cc(/C=C2\Oc3cc(O)ccc3C2=O)ccc1O,16%,15,-2%,i,-7%,28µM*
CC1CC(C)CN(S(=O)(=O)c2ccc(C(=O)Nc3nnc(-c4cccs4)o3)cc2)C1 (stereo not given),-1%,-8,-2%,i,?,-9%
O=C(CCn1c(=O)c2cccn2c2ccc(F)cc21)NCCc1ccc(Cl)cc1,-2%,-27,-13%,·,·,·
CCOc1cc(C2Nc3ccccc3C(=O)N2c2ccccc2)ccc1O (stereo not given),2%,17,?,·,-11%,-2%
CCOc1ccc(Nc2oc(-c3cccs3)nc2C#N)cc1,2%,13,18µM*,i,1%,6%
CCOC(=O)c1ccc(NC(=O)CN2C(=O)c3cccnc3Oc3ccc(Cl)cc32)cc1,-1%,-29,?,·,·,·
N#Cc1c(N)oc(-c2ccco2)c1-c1ccco1,0%,-6,25µM*,i,-8%,11%
C/C(=N\NC(=O)c1ccc(CSc2cccc3cccnc23)cc1)C1CCCCC1,-1%,7,28µM*,i,-1%,14%
CCOC(=O)Nc1nnc(-c2ccccc2OC)s1,2%,-9,3.5µM*,i,0%[15.4 µM],18%
O=C(O)c1ccc(S(=O)(=O)N(Cl)Cl)cc1,·,-10,·,·,·,·
COc1ccc(C(=O)N/N=C/c2cc3ccccc3[nH]c2=O)cc1,-4%,-5,28µM*,i,-24%,9%[15.4 µM]
O=C(CN(c1cccc(C(F)(F)F)c1)S(=O)(=O)c1ccc(Cl)c([N+](=O)[O-])c1)NCc1ccccc1,-3%,·,-2%,i,8%,-34%
O=C1c2ccccc2NC(c2ccc(Cl)cc2Cl)N1O (stereo not given),-3%,-9,3%,-132%*,-9%,-47%
COc1cc(C=C2CCC/C(=C\c3ccc(O)c(OC)c3)C2=O)ccc1O,·,-95*,·,·,·,·
COc1ccccc1Oc1ccc2c(c1)C(=O)N(c1cccc(O)c1)C2=O,3%,-13,-1%,·,?,-5%
O=C(Nc1ccccc1-c1ccccc1)c1ccc(=O)[nH]n1,1%,9,-1%,i,2%,2%[15.4 µM]
